High-throughput results from PubChem.
Most compounds without a hit are left out; they make up all but 19% or so of the library.
TDP1 cell noCPT: qHTS for Inhibitors of human tyrosyl-DNA phosphodiesterase 1 (TDP1): qHTS in cells in absence of CPT; DT40 Tdp1-/- hTDP1 cells, no CPT, ATP luminescence, 48 h; Potency, µM (doses to about 46.2 µM), most hits filed as inhibitors; 420,000 compounds, 15% hits; further: nearly all actives have a fitted effect of over 55% in size
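Chicken DT40 Tdp1-/- cells complemented with human TDP1, screened without camptothecin (DMSO vehicle only), 400 cells/well. Compounds pin-transferred, cells incubated at 37 °C for at least 48 hr. Growth read as ATP-dependent luminescence (CellTiter-Glo, 30 min at RT).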
TDP1 cell CPT: growth inhibition of DT40 Tdp1-/-;hTDP1 cells with camptothecin (screen for TDP1 inhibitors) | AID 686979 | 420,000 compounds, 12% hits | chicken DT40 Tdp1-/-;hTDP1 cells + 20 nM CPT, ATP luminescence, 48 h | Potency, µM (highest dose often 46.2 µM), usual class: inhibitors; further: nearly all actives have a fitted effect of over 55% in size
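Cell growth measured by CellTiter-Glo luminescence after a minimum 48 h, 37 C compound exposure with 20 nM CPT in Tdp1-knockout DT40 cells stably expressing hTDP1, seeded 400/well; qHTS titration format.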
HT1080-NT tox: kills 2HG-producing HT-1080-NT fibrosarcoma cells; HT-1080-NT fibrosarcoma viability, CellTiter-Glo ATP luminescence, 48 h; Potency, µM (doses to about 46.1 µM), most hits filed as cytotoxic; 360,000 compounds, 1.6% hits; AID 686970;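 further: NT is the 2HG producing partner of a matched IDH1 knockdown line; nearly all actives have a fitted effect of over 55% in size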
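Viability of the 2HG-overproducing fibrosarcoma line after 48 hours of compound exposure at 37 degrees C was determined by luminescence with CellTiter-Glo, and concentration-effect curves were then fitted and categorized.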
HT1080 IDH1KD tx: kills HT-1080 cells with IDH1 knockdown. HT-1080 IDH1 knockdown viability, ATP luminescence, 48 h. Potency, µM (doses to about 46.1 µM), usual class: cytotoxic. 360,000 compounds, 2% hits. AID 686971
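CellTiter-Glo luminescence after 48 h compound exposure at 37 degrees C of IDH1-knockdown HT-1080 cells in 5% FBS RPMI. %Activity scaled between DMSO wells and cell-free media wells, with curves fitted and assigned curve classes.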
KB-3-1 cytotox: KB-3-1 parental cell cytotoxicity; KB-3-1 viability, CellTiter-Glo ATP luminescence, 72 h; Potency, µM (top dose mostly 46.1 µM), actives largely listed as cytotoxic; 400,000 compounds, 1.4% hits; further: nearly all actives have a fitted effect of over 60% in size
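KB-3-1 cells, DMEM (no phenol red) + 10% FBS; compound by pin transfer, 72 h, 37 °C. Readout: CellTiter-Glo luminescence after 10 min. Data normalized, curve-fitted.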
KB-V1 MDR tox: kills drug-selected multidrug resistant KB-V1 cells. AID 1347076. 400,000 compounds, 3.4% hits. Potency, µM (highest dose often 46.1 µM), most hits filed as cytotoxic. KB-V1 MDR cells viability, CellTiter-Glo, 72 h; further: nearly all actives have a fitted effect of over 60% in size
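Cytotoxicity via CellTiter-Glo luminescence after 72 h compound exposure at 37 degrees C. Cells: drug-selected KB-V1 line, DMEM phenol-red free plus 10% FBS. Compounds tested at multiple concentrations; normalized data fitted to concentration-effect curves.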
A number is an active result; n = inactive; u = inconclusive; x = not tested or not shown; [ ] = remark or other dose. The call rests on the fitted dose curve; in most records, active means well fitted curve in the direction sought with a large enough effect; inconclusive means small, poorly fitted or top-dose-only effect, or another doubt; inactive means no such curve, though single readings can be large; an effect the other way counts as inactive or inconclusive.

SMILES | TDP1 cell noCPT | TDP1 cell CPT | HT1080-NT tox | HT1080 IDH1KD tx | KB-3-1 cytotox | KB-V1 MDR tox
Nc1c(N(CCO)C(=O)COc2ccc(Cl)cc2)c(=O)[nH]c(=O)n1Cc1ccccc1 | n | n | n | n | n | n
CC[n+]1c(C)cc2c(sc3ccccc32)c1C | 2.9µM | 12µM | 5.2µM | u | 2.6µM | n
CCOc1ccc(N2CC(C(=O)NCCc3c[nH]c4ccc(C)cc34)CC2=O)cc1 (stereo not drawn) | u | n | n | n | n | n
O=c1c2ccccc2cnn1-c1nc2ccccc2[nH]1 | 3.66µM | 4.11µM | 3.66µM | 3.66µM | u | u
COc1ccc(/C=N/NC(=O)CCCOc2ccc(Cl)cc2Cl)cc1[N+](=O)[O-] | 16µM | u | n | n | u | 21µM
O=C(CCl)NC1(C(=O)O)CCCC1 | n | n | n | n | n | n
COc1cc(-c2nn3c(Cc4ccccc4)nnc3s2)cc(OC)c1OC | u | 35µM | n | n | n | n
CCOC(=O)c1ccc(-n2c(CN3CCC(C(N)=O)CC3)nc3ccc([N+](=O)[O-])cc3c2=O)cc1 | n | u | n | n | n | n
O=C(Nc1ccccc1C(=O)N1CCCC1)c1cccc(S(=O)(=O)N2CCCCCC2)c1 | u | u | n | n | n | n
CCc1sc(C(C2C(=O)CC(C)(C)CC2=O)C2C(=O)CC(C)(C)CC2=O)cc1[N+](=O)[O-] | 5.2µM | 4.1µM | n | u | n | n
O=C1CCC(OCc2ccccc2)CCN1CC[C@@H](Sc1ccccc1)c1ccccc1 (stereo partly drawn) | u | u | u | u | n | u
CN(C)c1ccc(CN(C(=O)/C=C/c2ccccc2Cl)C2CCS(=O)(=O)C2)cc1 (stereo not drawn) | 21µM | u | n | n | n | n
CCN1C(=O)C(O)(CC(=O)c2ccc3c(c2)OCCO3)c2ccccc21 (stereo not drawn) | n | n | n | n | n | n
CCCCCOC(=O)c1[nH]c2c(c1C)C(=O)C(C(=O)OC)C(C)C2 (stereo not drawn) | 18µM | 9.2µM | n | n | u | 18µM
CCc1ccccc1S(=O)(=O)Cc1ccc(C(=O)NC2CCCC2)o1 | n | n | n | n | n | n
O=C(Nc1cc(S(=O)(=O)N2CCCCC2)ccc1Cl)C1=NN(c2ccccc2)C(=O)CC1 | 8.2µM | u | n | n | n | n
O=C(Nc1ccc2nccnc2c1)N1CCCCCC1 | n | u | x | x | n | n
O=C(Cn1nc(Cc2cccnc2)c2ccccc2c1=O)N1CCN(c2ccccn2)CC1 | n | n | n | n | n | n
Cc1cc(C)c(S(=O)(=O)NCC23C=CC(O2)C2C(=O)N(c4ccccc4)C(=O)C23)c(C)c1 (stereo not drawn) | u | u | n | n | n | n
O=C(CCCSc1nc2ccccc2c(=O)[nH]1)c1ccccc1 | 14.6µM | u | u | n | n | n
CCc1nc2c(OCC(=O)C(C)(C)C)cccn2c1N(C)C(=O)C(C)C | n | u | n | n | n | n
Cc1cc(C)n(-c2ncnc3sc4c(c23)CCCC4)n1 | n | n | u | n | n | n
COc1cccc(C(=O)Nc2cc3c(cc2Cl)OCCCO3)c1 | n | n | n | n | n | 23.1µM
Cc1ccc(-n2cccc2C(=O)NS(=O)(=O)c2ccc(C)cc2)cc1 | n | n | n | n | n | n
C[C@@H]1COc2cc(N3CCC[C@H]3CO)ccc2S(=O)(=O)N1 | n | n | n | n | n | n
SMILES | TDP1 cell noCPT | TDP1 cell CPT | HT1080-NT tox | HT1080 IDH1KD tx | KB-3-1 cytotox | KB-V1 MDR tox
C[C@@H]1CCCCO[C@H](CN(C)C(=O)c2ccccc2)[C@@H](C)CN([C@H](C)CO)C(=O)c2cc(NC(=O)c3ccncc3)ccc2O1 | n | n | n | n | n | u
O=C(Nc1cccc(S(=O)(=O)N2CCCCCC2)c1)C1CCN(C(=O)c2ccc(Cl)cc2)CC1 | u | 18µM | u | n | u | n
CC(C)(C)CC(=O)Nc1ccc(S(=O)(=O)NC2=NCCCCC2)cc1 | n | n | n | n | n | n
COc1ccc(C(=O)/C=C/c2ccc(OC)c(O)c2)c(F)c1 | 16µM | u | n | u | n | u
Cc1ccc(-n2nnc(-c3nsc(NC(=O)c4cccc(Cl)c4)n3)c2C)cc1C | 3.7µM | 5.8µM | x | x | n | n
O=C(/C=C/c1ccc(N2CCCCC2)c([N+](=O)[O-])c1)c1ccc(O)cc1 | 18.4µM | u | 18.4µM | 18.4µM | u | u
CCOC(=O)c1ccc(NC(=S)Nc2ccccn2)cc1 | 15µM | u | n | n | n | n
CCOC(=O)C1CCCN(C(=O)c2cc3c(=O)n(C)c4ccccc4c3s2)C1 (stereo not drawn) | u | u | x | x | n | n
CCCCOc1ccc(C(=O)NCc2nnnn2-c2ccc(C)c(C)c2)cc1 | u | 16µM | x | x | x | x
COc1ccc(OC)c(N(CC(=O)NCCSc2ccccc2)S(C)(=O)=O)c1 | n | n | n | n | n | 23µM
O=C(CCS(=O)(=O)c1cc(Br)cc2c1N(C(=O)C1CC1)CC2)N1CCN(c2ccccc2)CC1 | n | n | x | x | n | u
CO[C@H]1[C@H](NC(=O)c2ccsc2)c2ccccc2C12CCN(Cc1cccc3ncccc13)CC2 | u | n[9.04 µM] | x | x | x | x
CCOc1ccccc1N1CC(C(=O)Nc2ccc(S(=O)(=O)N3CCCCC3)cc2)CC1=O (stereo not drawn) | 13µM | 13µM | n | n | n | n
O=C(C1CCCCN1S(=O)(=O)c1ccccc1)N1CCN(Cc2ccccc2)CC1 (stereo not drawn) | n | u | n | n | u | n
Cc1cccc(C(=O)Nc2cccc(C(=O)OCc3cc(=O)n4ccsc4n3)c2)c1 | n | n | x | x | n | n
COc1cccc(NC(=O)CN2C(=O)C3(SCC(=O)N3c3cc(C)cc(C)c3)c3ccccc32)c1 (stereo not drawn) | u | 18µM | x | x | u | u
Cc1cccc(NC(=O)CN2C(=O)C3(SCC(=O)N3c3ccccc3)c3ccccc32)c1 (stereo not drawn) | u | 23µM | x | x | n | u
CCOCCc1nn2c(=O)cc(COC(=O)CNC(=O)c3ccc(F)cc3)nc2s1 | n | n | x | x | n | u
COc1ccc(C(=O)NCc2ccc3c(c2)OCO3)cc1S(=O)(=O)N(C)Cc1ccccc1 | u | n | n | n | n | 9.2µM
O=C(CCNc1cc(Cl)cc(Cl)c1)c1ccco1 | 13µM | 13µM | n | n | n | n
COc1ccc(S(=O)(=O)NC2CCCC2)cc1C(N)=O | n | n | u | n | n | n
Cc1ccc(N2CCN(c3ccc(NCc4nc5ccccc5n4C)cc3)CC2)cc1 | 16.4µM | u | n | n | n | 4.61µM
